One test has as its target ENPP7. Put plainly: pooled miR-30 sensor sort-seq; sequence = guide strand. The note with it: shRNA.
As for TTGTAGACGTGGAGCTTGGGGT, the sensor-assay potency score (higher = more potent) is -0.738.

Take TTCATGTCCATGTCCTTGTTGT: the sensor-assay potency score (higher = more potent) is -0.0468.

The sequence TTCTTGTAGACGTGGAGCTTGG yielded a sensor-assay potency score (higher = more potent) of -0.97.

In turn, TTGTCCACGGTCGTCATGCCGT had a sensor-assay potency score (higher = more potent) of -1.22.

In the case of TAGGGCAGCTTCACCTTGCTGG, the sensor-assay potency score (higher = more potent) is -0.078.

TACATGTTGTGAACCACCCCGT came in with a sensor-assay potency score (higher = more potent) of -0.259.

TTGTAGTTGTGTGCGATGCCTT registered a sensor-assay potency score (higher = more potent) of -0.915.

Sequence TCGCTCTCCACTCCGTCTCATT had a sensor-assay potency score (higher = more potent) of -1.59.

The sequence TAGTCCAGGAGCTCAAACTCGA gave a sensor-assay potency score (higher = more potent) of -0.814.

TTTAGGGAGCAGCATCCCGTTT: the sensor-assay potency score (higher = more potent) is -1.36.

For TTGCGCGCGATGCTCTCCCGGA, the sensor-assay potency score (higher = more potent) was -1.29.

In turn, TTGAACTGGACGTTAATTCTCC registered a sensor-assay potency score (higher = more potent) of -0.264.

The next test addresses ENTHD1. The description is as above. Particulars: shRNA.
TTAAGTTCTTGGATCACTGTGC: the sensor-assay potency score (higher = more potent) came out at 0.62.

TATTTGTAAAGATACCATCTGA: the sensor-assay potency score (higher = more potent) was -0.616.

For TTTTATTATGTAACCTTCCAAA, the sensor-assay potency score (higher = more potent) is -1.23.

The values above are taken from the OligoGym collection.
Note: reference of the scale not given here.
